According to PubChem BioAssay AID488789 (Broad Institute, 2010):
Potency and affinity values are given separately. Records with an inconclusive call do not appear. Active and inactive are the calls of the source.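 How the source made its calls: active means samples whose fitted half-maximal inhibition concentration is no more than ten times the top valid dose tested; inconclusive means flat response between -70 and -30, or invalid curve fit; inactive means flat within 30 of zero, potency above limit, or signal rising.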

These compounds were tested against Trypsin (Sus scrofa) (UniProt P00761) (assay: porcine trypsin inhibitors, dose response, selectivity assay for Rce1 protease inhibitor project, biochemical, quenched peptide fluorescence, cherry-pick (AID 488789)). Details: quenched peptide cleavage fluorescence; series mostly up to 10 µM; activity change, negative = inhibition: at the top concentration.
Sequence of Trypsin (Sus scrofa) (P00761 whole entry, looked up): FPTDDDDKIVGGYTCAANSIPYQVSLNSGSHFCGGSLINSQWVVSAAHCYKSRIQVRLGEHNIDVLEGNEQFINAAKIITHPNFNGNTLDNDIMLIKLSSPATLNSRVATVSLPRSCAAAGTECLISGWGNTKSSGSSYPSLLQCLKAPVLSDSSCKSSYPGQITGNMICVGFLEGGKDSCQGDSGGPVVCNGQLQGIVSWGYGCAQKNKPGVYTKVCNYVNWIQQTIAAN

Activity change, negative = inhibition, inactive:
O=C(Nc1cc(S(=O)(=O)N2CCOCC2)ccc1N1CCCC1)c1cnccn1 1.72%, CN(C)CCCN(C(=O)c1cc(-c2cccs2)nc2ccccc12)c1nc2ccc(F)cc2s1 -3.8%, O=C(CC1(O)C(=O)N(C/C=C/c2ccccc2)c2ccccc21)c1ccccn1 (configuration not stated) 5.45%, Oc1c(N=NC(=S)Nc2ccccc2F)c2ccccc2n1Cc1ccccc1Cl -0.175%, O=C(COC(=O)c1ccccc1Cc1ccccc1)NC1CCS(=O)(=O)C1 (configuration not stated) -2.02%, CN1CCN(CCCNC(=O)c2cc3c(-c4ccc(Cl)cc4)nn(C)c3s2)CC1 -4.72%, Cc1cccc(-c2nnc(SCc3ccc(C#N)cc3)n2Cc2ccco2)c1 2.48%, O=C(C[n+]1cc2ccccc2c2ccccc21)c1ccccc1 -8.51%, COc1ccc(Br)cc1C(=O)Nc1cc(C)cc(C)c1 13.5%, COC(=O)c1nc(N)sc1-c1ccc(Cl)c(Cl)c1 -6.59%, Cc1ccc2nc(N(CCN(C)C)C(=O)c3ccc4ccccc4c3)sc2c1 6.43%, C#CCNC(=O)C1=C[C@@H](C2CCCCC2)C[C@@H](OCc2ccc(CO)cc2)O1 12.6%, Clc1ccc(CN2CCc3c([nH]c4ccccc34)C2)cc1Cl -2.35%, CCOC(=O)c1ccc(NC(=O)N2CCN(Cc3ccccc3)CC2)cc1 0.748%, O=C1NC2(C=Cc3c(ccc4ccccc34)O2)Oc2ccccc21 (configuration not stated) 2.81%, Cc1cc(N2CCN(C(c3ccccc3)c3ccccc3)CC2)n2ncnc2n1 6.42%, CCc1cc(=O)oc2cc(OCC(=O)N3CCC(C(=O)O)CC3)ccc12 -6.59%, O=C(c1cn(-c2ccccc2)nc1-c1cccs1)N1CCN(c2ccccn2)CC1 -4.36%, O=C(Nc1ncccn1)c1ccc([N+](=O)[O-])cc1 4.42%, Cc1ccc(NC(=O)CCc2ccc(S(=O)(=O)NC3CCCCC3)cc2)cc1 8.43%, C/C(CC1(O)C(=O)Nc2ccccc21)=N\O (configuration not stated) 30.9%, C=C(C)C1(O)OC(=O)C=C1OC (configuration not stated) 12.6%, O=C(c1cnc2n(c1=O)CCS2)N1CCN(C(c2ccccc2)c2ccc(Cl)cc2)CC1 (configuration not stated) 6.3%, CCCCCCCCCCOC(=O)Cn1c(COc2ccccc2C)[n+](C)c2ccccc21 10.7%, COc1ccccc1/C=C/C=N/NC(=O)CN1CCN(S(=O)(=O)c2ccc(C)cc2)CC1 -1.16%, CC(C)N1CCN(S(=O)(=O)c2ccc3ccccc3c2)CC1 0.625%, COc1ccc(/C=N/NC(=O)c2ccc(Cl)cc2)cc1COC(C)=O 5.75%, O=C(O)CCc1nc2cc(C(F)(F)F)ccc2n(Cc2ccccc2)c1=O 3.97%, CCOc1ccc(-c2nc(CCl)cs2)cc1OC -9.87%, COc1ccccc1NC(=O)/C(=C\c1cccnc1)NC(=O)c1ccc(C)cc1 1.96%, CCN(C(=O)COC(=O)c1cc(-c2cccs2)nc2ccccc12)C1CCS(=O)(=O)C1 (configuration not stated) 7.15%, Cc1ccc(OCCN2C(=O)C(=O)c3cc(C)ccc32)cc1 2.64%, Cc1nc(-c2ccc(Cl)cc2)sc1C1(C)CC(c2ccccc2Br)=NO1 (configuration not stated) 18.1%, Cc1cc(C)n2nc(CC(=O)NNC(=O)c3ccc(N(C)C)cc3)nc2n1 7.45%, Cc1ccc(-c2csc(N3CCN(c4cc5c(cc4Cl)nc(-c4ccncc4)n5CCOCCO)CC3)n2)cc1 -2.1%, COc1cccc(CNc2nc3nc(C)cc(C)n3n2)c1 -0.687%, Cc1ccc(OCCn2c3ccccc3n3nc(C)c(=O)nc23)cc1 -5.01%
